KB-3-1 tox – qHTS assay for MDR1-selective chemotherapeutics: Primary screen using the parental adenocarcinoma cell KB-3-1; KB-3-1 viability, CellTiter-Glo ATP luminescence, 72 h; Potency, µM (titrated, usually from 46.1 µM), actives largely listed as cytotoxic; 1.4% of 400,000 active; AID 1347075, 2019; also: % is scaled to controls: 0 for no effect and ±100 for the full control effect; nearly all actives have a fitted effect of over 60% in size
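Using CellTiter-Glo luminescence, growth of non-resistant KB-3-1 adenocarcinoma cells is assessed 72 h after pin-tool compound addition at 37 °C. Normalized responses across the concentration series yield fitted curves.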
MCF10A rerep – A quantitative high throughput screen for small molecules that induce DNA re-replication in MCF 10a normal breast cells; Potency, µM (doses to about 46.1 µM), without a hit: at the top dose activity, positive = re-replication, hits mostly activators; 2.9% of 350,000 active; MCF 10A DNA re-replication, Hoechst nuclear intensity, 48 h; AID 624296, 2012; also: % of control where 0% means no effect; nearly all actives have a fitted effect of over 50% in size
HT1080-NT tox – qHTS for induction of synthetic lethality in tumor cells producing 2HG: qHTS for the HT-1080-NT fibrosarcoma cell line; HT-1080-NT fibrosarcoma viability, CellTiter-Glo ATP luminescence, 48 h; 1.6% of 360,000 active; Potency, µM (highest dose often 46.1 µM), without a hit: top-dose activity, negative = less viability, hits mostly cytotoxic;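 also: NT is the 2HG producing partner of a matched IDH1 knockdown line; 0% = DMSO-treated cells and -100% = media-only wells without cells; nearly all actives have a fitted effect of over 55% in size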
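Compounds were tested in concentration-response format on HT-1080-NT cells for 48 hours at 37 degrees C. Cell viability came from CellTiter-Glo luminescence; curves were classified by r2, response magnitude and activity.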
KB-V1 cytotox – qHTS assay for MDR1-selective chemotherapeutics: Primary screen using the drug-selected MDR subline cells KB-V1 | KB-V1 MDR cells viability, CellTiter-Glo, 72 h | Potency, µM (top dose mostly 46.1 µM), actives largely listed as cytotoxic | 3.4% of 400,000 active | AID 1347076, 2019; also: % is scaled to controls: 0 for no effect and ±100 for the full control effect; nearly all actives have a fitted effect of over 60% in size
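KB-V1 cells (P-gp-expressing MDR subline of KB-3-1) in phenol-red-free DMEM with 10% FBS were exposed to library compounds over a concentration series for 72 h at 37 degrees C. Viability read by CellTiter-Glo luminescence; concentration-effect curves fitted after normalization.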
HT1080 IDH1KD tx – qHTS for induction of synthetic lethality in tumor cells producing 2HG: qHTS for the HT-1080-IDH1KD cell line | Potency, µM (highest dose often 46.1 µM), for inactives: top-dose activity, negative = toxicity, usual class: cytotoxic | 2% of 360,000 active | HT-1080 IDH1 knockdown viability, ATP luminescence, 48 h;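 also: 0% = DMSO wells and -100% = cell-free medium wells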
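Cytotoxicity counter-line: IDH1KD HT-1080, 48 h, CellTiter-Glo. Curves classed by r2, magnitude and activity.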
SW480 rerep – A quantitative high throughput screen for small molecules that induce DNA re-replication in SW480 colon adenocarcinoma cells; AID 624297, 2012; SW480 DNA re-replication, Hoechst DNA content imaging, 48 h; 1.8% of 340,000 active; Potency, µM (top dose mostly 46.1 µM), for the others: at the highest dose re-replication activation, most hits filed as activators; also: % of control where 0% means no effect; nearly all actives have a fitted effect of over 55% in size
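Treated cells incubate 48 hr (37 C, 5% CO2), are stained 40 min with Hoechst, and nuclear fluorescence is enumerated; a rise in nuclei with high DNA signal marks re-replication.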
* marks the source's active call; other numbers are inactive results; i = inactive; ? = inconclusive; . = no result shown; [ ] = remark or other dose. Sampled rows, rich in hits. Any-hit rate of the full collection: about 7.9%. Calls follow the shape of the dose curve; as a rule, active = well fitted curve in the direction sought with a large enough effect; inconclusive = small, poorly fitted or top-dose-only effect, or another doubt; inactive = no such curve, though single readings can be large; an effect the other way counts as inactive or inconclusive. Potency is read from the fitted curve at half-maximal effect.

SMILES | KB-3-1 tox | MCF10A rerep | HT1080-NT tox | KB-V1 cytotox | HT1080 IDH1KD tx | SW480 rerep
O=C(N/N=C/c1ccccc1O)C(=O)N1CCCCCC1 | ? | 17.0% | ? | i | 8.2µM* | 5.8µM*
CC(C)(C)NC(=O)NCC1CCCC1NC(=O)NC(C)(C)C (stereo unspecified) | i | -4.1% | 0.3% | 25.9µM* | 1.1% | -5.1%
Oc1ccc(C2=NN(c3ccccc3)C(c3ccc(F)cc3)C2)cc1 (stereo unspecified) | i | 5.8µM* | 18.4µM* | i | 25.9µM* | 23.1µM*
CC(=O)Nc1ccc(C(=O)N/N=C/c2cc(Br)cc(Br)c2O)cc1 | i | ? | ? | i | ? | -146.2%
Cc1cc(C(=O)Nc2c(C)n(C)n(-c3ccccc3)c2=O)c(C)o1 | i | 20.6% | 10.6% | i | 4.2% | 1.9%
CS(=O)(=O)N1CCCC(C(=O)N2CCc3ccccc3C2)C1 (stereo unspecified) | i | 2.91µM* | -1.7% | i | -2.5% | 10.3µM*
O=C(Nc1cccnc1)c1cc(-c2cccc(Br)c2)nc2ccccc12 | i | ? | -5.7% | 10.3µM* | -2.3% | 3.2%
CCc1nnc(NC(=O)CSc2nnc(CNc3cccc(Cl)c3)n2CC)s1 | i | 0.5% | 0.5% | i | -3.2% | -3.5%
O=C1Nc2ccccc2/C1=C\C(=O)c1ccccc1 | i | ? | 18.4µM* | i | ? | ?
O=C(NC1CCCCC1)C(c1ccnc2ccccc12)n1c(=O)c(-c2ccccc2)nc2ccccc21 (stereo unspecified) | 18.4µM* | . | 13µM* | 23.1µM* | 11.6µM* | .
COc1ccc(Cl)cc1NC(=O)CNc1ccccc1CN(C)C1CCCCC1 | i | 9.9% | ? | ? | 16.4µM* | 16.2%
COc1ccc(OC)c(S(=O)(=O)N2CCCC(C(=O)NCc3ccccn3)C2)c1 (stereo unspecified) | i | 0.0% | 3.4% | i | 3.3% | -3.1%
c1cncc(CNc2ncnc3ccc(-c4ccc5c(c4)OCO5)cc23)c1 | i | -11.1% | . | i | . | -10.5%
CCOC(=O)c1[nH]c2c(c1C)C(=O)CC(c1ccc(F)cc1)C2 (stereo unspecified) | ? | ? | 2.06µM* | ? | 2.91µM* | ?
CCN(CC)Cc1ccc(NC(=O)c2sc3cc(Cl)ccc3c2Cl)cc1 | ? | ? | 7.31µM* | ? | 23.1µM* | ?
CCN1CCN(c2cc(C(C)(C)C)nc3c(-c4ccccc4)c(C)nn23)CC1 | i | ? | ? | i | 12.6µM* | 6.51µM*
COc1ccc(COc2ccccc2C(=O)NCc2ccccc2)cc1F | i | ? | -1.8% | 14.6µM* | -15.6% | 12.0%
Cn1c(SCC(=O)NCC2CCCO2)ncc(C(=O)Nc2ccc(F)cc2)c1=O (stereo unspecified) | ? | 24.7% | 2.4% | i | 6.8% | 1.9%
COc1cccc(O)c1CN1CCC(C(=O)Nc2ccc(-c3cccc(C)c3)cc2)CC1 | 18.4µM* | ? | 23.1µM* | ? | 18.4µM* | ?
COc1ccc(C(=O)/C=C2\C(=O)Nc3ccc(Br)cc32)cc1 | ? | 7.31µM* | ? | ? | ? | ?
COCCCN1CN=C(NS(=O)(=O)c2ccc(NC(C)=O)cc2)NC1 | i | . | . | ? | . | .
CC(C)=CCOc1ccc2ccc(=O)oc2c1 | i | -7.6% | 11.7% | i | 13.1% | -2.1%
CCC(=O)N1CCc2cc(OC)c(OC)cc2C1COc1ccc2c(C)cc(=O)oc2c1 (stereo unspecified) | i | . | . | i | . | .
CCOc1ccc(C2C=C(c3cccc(OC)c3)Nc3nnnn32)cc1 (stereo unspecified) | i | . | . | i | . | .
CCOc1ccc(N=C2SC(C(=O)Nc3ccccc3C#N)C(N)=C2C(=O)Nc2ccc(Cl)cc2)cc1 (stereo unspecified) | i | ? | 10.2% | i | 8.5% | -1.7%
SMILES | KB-3-1 tox | MCF10A rerep | HT1080-NT tox | KB-V1 cytotox | HT1080 IDH1KD tx | SW480 rerep
C=CCOc1ccn(C)c(=O)n1 | i | 0.4% | 2.9% | i | -5.0% | -7.6%
CS(=O)(=O)N1N=C(c2cccs2)CC1c1ccccc1O (stereo unspecified) | i | -8.3% | 2.8% | i | -3.7% | 0.9%
Cc1ccc(OCC(=O)Nc2c(C)nn(-c3ccccc3)c2C)c(Br)c1 | i | 20.0% | 1.7% | ? | 1.7% | -2.8%
CC1=Nc2cc(C(=O)NC3CCCC3)ccc2Sc2ccc(C)cc21 | 1.46µM* | . | . | 1.3µM* | . | .
COc1ccc(C(OCC(O)CNC(C)c2ccccc2)c2ccc(OC)cc2)cc1 (stereo unspecified) | i | ? | ? | ? | 20.6µM* | ?
CC(=O)Nc1ccc(C=NNc2ccc([N+](=O)[O-])cn2)cc1 | i | 9.6% | 5.6% | i | -9.5% | -0.2%
Cn1ccnc1C(O)c1ccccc1 (stereo unspecified) | i | 0.3% | -1.4% | i | -14.2% | 0.7%
Cn1c(SCC(=O)NCC2CCCO2)ncc(C(=O)Nc2ccc(Cl)cc2)c1=O (stereo unspecified) | ? | 18.4µM* | -0.5% | i | 3.2% | 4.61µM*
CCC1=Nc2cc(C(=O)O)ccc2Sc2ccccc21 | i | 2.3% | 0.0% | i | 1.7% | -2.9%
CC1(C)Cc2c(sc(NC(=O)c3ccc(C(=O)c4ccccc4)cc3)c2C(N)=O)C(C)(C)N1 | ? | 23.1µM* | 10.3µM* | ? | 9.2µM* | 20.6µM*
Cc1ccccc1-n1c(SCC(=O)NCC2CCCO2)nnc1-c1ccncc1 (stereo unspecified) | i | 3.0% | 3.2% | i | 14.1% | -0.6%
CCCCc1ccc(NC(=O)N2CCN(c3cc(C)nc4ccccc34)CC2)c(C)c1 | ? | 17.2% | ? | ? | -27.7% | 20.6µM*
Cc1ccc(NC(=O)CCC(=O)NNC(=O)Cc2ccccc2)cc1C | i | 1.84µM* | 0.0% | i | -6.2% | 5.9%
COCc1nnc(NC(=O)CCS(=O)(=O)c2ccccc2)s1 | i | ? | ? | i | ? | 14.6µM*

Compound activity as filed in PubChem BioAssay.
